The results in this text go back to PubChem BioAssay (Tox21).

Results filed as inconclusive are left out. Entries that show only a call come without a potency. Activity calls are given as the source filed them. The call rests on the fitted dose curve; in most records, active means well fitted cell-killing curve with a large enough effect in the repeat runs; inconclusive means weak or mixed curves, or effect the other way; inactive means flat fitted curve, though single readings scatter.

This test is described as follows: cAMP Responsive Elements (CRE) small molecule agonists, cell-based qHTS assay: qHTS cell viability counter screen (AID 2060914).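 Further: viability read after 3 h of compound exposure; nearly all actives have a fitted effect of over 50% in size.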 The note with it: CRE-bla HEK293T viability, CellTiter-Glo luminescence, 5 h; series mostly up to 92.4 µM. The text has this: National Center for Advancing Translational Sciences [NCATS]
Division of Preclinical Innovation [DPI]
U.S. Environmental Protection Agency [EPA]
National Institutes of Environmental Health Sciences [NIEHS]
National Toxicology Program [NTP]
U.S. Food and Drug Administration [FDA]
CREB (cyclic-AMP Responsive Element Binding Protein) is a cellular transcription factor. It binds to certain DNA sequences called cAMP Responsive Elements (CRE) and regulates the transcription of the genes. […] This cell line can be used to find agonists/antagonists of the cyclic AMP signaling pathway. The activation of the report gene under culture conditions can be detected by fluorescence intensity. This cell line has been used to screen the Tox21 10K compound library to identify agonists that induce oxidative stress. The cytotoxicity of the Tox21 compound library against the CRE-bla cell line was tested in parallel by measuring the cell viability using CellTiter-Glo assay (Promega, Madison, WI) in the same wells.
Tox21 Assay Protocol Summary:
CRE-bla Hek 293T cells were suspended in assay medium (DMEM containing 10% dialyzed FBS, 0.1 mM NEAA, 1 mM sodium pyruvate and 25 mM HEPES) and dispensed at 2,000 cells/5 uL /well into 1536-well black wall/clear bottom plates using a Multidrop Combi (ThermoFisher Scientific, Waltham, MA) dispenser. After the assay plates were incubated at 37 C/5% CO2 for 18 hrs, 23 nL of compounds dissolved in DMSO, positive controls or DMSO only was transferred to the assay plate by a pintool workstation (Kalypsys, San Diego, CA). After the plates were incubated at 37 C/5% CO2 for 3 hrs, 1 uL of LiveBLAzer B/G FRET substrate (Invitrogen, Carlsbad, CA) was added to each well using Bioraptr Flying Reagent Dispenser (FRD, Aurora Discovery, San Diego, CA). The plates were incubated at room temperature for 2 h, then fluorescence intensities were measured using an Envision plate reader (PerkinElmer, Shelton, CT) at Excitation 405nm, Emission 460nm and 530nm. The % activity was determined from the ratio of 460nm/530nm. For cell viability readout that measures cytotoxicity, 4 uL /well of CellTiter-Glo reagent was added into the assay plates using Bioraptr FRD. After 30 min incubation at room temperature, the luminescence intensity in the assay plates was measured using a ViewLux (PerkinElmer, Shelton, CT) plate reader.
(In general: In qHTS, concentration-response curves come from the screen itself.)
Regarding `CCC(CC)Nc1ccc(C)c(C)c1`, the Potency result is “inactive”.
With `C=C(C)C(=O)OCC(CC)(COC(=O)C(=C)C)COC(=O)C(=C)C` the entry was “inactive”; with `CN(C)C(=O)Nc1ccc(Oc2ccc(Cl)cc2)cc1`, “inactive”.
In the case of `CC(C)Cc1ccccc1`, the Potency result was “inactive”.
`O=C(/C=C/c1ccc(O)c(O)c1)O[C@@H]1C[C@@](OC(=O)/C=C/c2ccc(O)c(O)c2)(C(=O)O)C[C@@H](O)[C@@H]1O`: the Potency entry was “inactive”.
As to `N=C(N)c1ccccc1`, the Potency entry was “inactive”.
For `CC(=O)CC(=O)Nc1ccccc1`, the Potency entry was “inactive”.
Regarding `O=C(c1ccccc1)c1cccc(O)c1`, the Potency entry was “inactive”.
Regarding `Cc1cc(C)c(O)c(C)c1`, the Potency entry was “inactive”.
Consider `CN1C(=O)N(C)C(O)C1O` (stereo not given), for which the Potency entry is “inactive”.
For the compound `CCC(=O)OC(C)(C)C1CC=C(C)CC1` (stereo not given), the Potency entry is “inactive”.
As for `CCCC(CCC)(C(=O)OCC)C(=O)OCC`, the Potency result is “inactive”.
`CC(C)=CCCC(C)O` (stereo not given): the Potency entry is “inactive”.
Regarding `NC(=O)c1c(Cl)cccc1Cl`, the Potency result is “inactive”.
For `N#CSCC(=O)O`, the Potency entry is “inactive”.
As to `CC(=O)c1ccccc1[N+](=O)[O-]`, the Potency result was “inactive”.
Take `CCCCCCCCCCO`: the Potency entry was “inactive”.
Consider `CC(=O)O[C@]1(C(C)=O)CC[C@H]2[C@@H]3C=C(Cl)C4=CC(=O)[C@@H]5C[C@@H]5[C@]4(C)[C@H]3CC[C@@]21C`, for which the Potency result was “inactive”.
With `OCCCc1ccccc1` the entry was “inactive”; with `Cc1c(Cl)cccc1Nc1ccccc1C(=O)O`, “inactive”.
With `CCCCCCCCCCCC(=O)OCC` the entry was “inactive”; with `Cc1ccc(N)c(S(=O)(=O)O)c1`, “inactive”.
Consider `CCn1c2ccccc2c2cc([N+](=O)[O-])ccc21`, for which the Potency result is “inactive”.
Take `CN1C(=O)CC(c2ccccc2)C1=O` (stereo not given): the Potency result was “inactive”.
With `CCCC(=O)O[C@]1(C(=O)CO)CC[C@H]2[C@@H]3CCC4=CC(=O)CC[C@]4(C)[C@H]3[C@@H](O)C[C@@]21C` the entry was “inactive”; with `Cc1cc(C)nc(NS(=O)(=O)c2ccc(N)cc2)n1`, “inactive”; with `CC(C)=CCC/C(C)=C\C#N`, “inactive”.
Regarding `O=c1n(CCO)c(=O)n(CCO)c(=O)n1CCO`, the Potency entry was “inactive”.
In the case of `CC1=CC(O)CC(C)(C)C1` (stereo not given), the Potency entry is “inactive”.
As to `OCCCO`, the Potency entry was “inactive”.
As for `Cc1cccc2cccnc12`, the Potency result is “inactive”.
With `Nc1ccc(Cl)c([N+](=O)[O-])c1` the entry was “inactive”.
`CNC(=O)c1cc(Oc2ccc(NC(=O)Nc3ccc(Cl)c(C(F)(F)F)c3)cc2)ccn1`: the Potency entry was “inactive”.
Take `CN1CC[C@H](c2c(O)cc(O)c3c(=O)cc(-c4ccccc4Cl)oc23)[C@H](O)C1`: the Potency result is “inactive”.
Take `C=C(C)C(=O)OC`: the Potency result is “inactive”.
With `N#Cc1ccc(C/C(=N/NC(=O)Nc2ccc(OC(F)(F)F)cc2)c2cccc(C(F)(F)F)c2)cc1` the entry was “inactive”; with `ClCCl`, “inactive”.
As for `SCCOCCOCCS`, the Potency entry was “inactive”.
Consider `COCC(=O)O[C@]1(CCN(C)CCCc2nc3ccccc3[nH]2)CCc2cc(F)ccc2[C@@H]1C(C)C`, for which the Potency entry was “inactive”.
For the compound `COC(c1ccccc1)(c1ccccc1)[C@H](Oc1nc(C)cc(C)n1)C(=O)O`, the Potency entry was “inactive”.
